{
  "source": "PubChem BioAssay",
  "key": {"[1]": {"tested_on": "transactivating tegument protein VP16 (Human herpesvirus 1)", "assay": "VP16 transactivation reporter inhibitors, counter-screen for SRC2 inhibitor project, cell-based, luminescence, single concentration (AID 652007)", "conditions": "cell-based VP16 transactivation luciferase reporter, at 8.9 µM, stronger effect = higher value"}, "[2]": {"target": "Nuclear receptor coactivator 2 (Homo sapiens) (UniProt Q15596)", "sequence (Q15596 whole entry, looked up, the tested form may be a part)": "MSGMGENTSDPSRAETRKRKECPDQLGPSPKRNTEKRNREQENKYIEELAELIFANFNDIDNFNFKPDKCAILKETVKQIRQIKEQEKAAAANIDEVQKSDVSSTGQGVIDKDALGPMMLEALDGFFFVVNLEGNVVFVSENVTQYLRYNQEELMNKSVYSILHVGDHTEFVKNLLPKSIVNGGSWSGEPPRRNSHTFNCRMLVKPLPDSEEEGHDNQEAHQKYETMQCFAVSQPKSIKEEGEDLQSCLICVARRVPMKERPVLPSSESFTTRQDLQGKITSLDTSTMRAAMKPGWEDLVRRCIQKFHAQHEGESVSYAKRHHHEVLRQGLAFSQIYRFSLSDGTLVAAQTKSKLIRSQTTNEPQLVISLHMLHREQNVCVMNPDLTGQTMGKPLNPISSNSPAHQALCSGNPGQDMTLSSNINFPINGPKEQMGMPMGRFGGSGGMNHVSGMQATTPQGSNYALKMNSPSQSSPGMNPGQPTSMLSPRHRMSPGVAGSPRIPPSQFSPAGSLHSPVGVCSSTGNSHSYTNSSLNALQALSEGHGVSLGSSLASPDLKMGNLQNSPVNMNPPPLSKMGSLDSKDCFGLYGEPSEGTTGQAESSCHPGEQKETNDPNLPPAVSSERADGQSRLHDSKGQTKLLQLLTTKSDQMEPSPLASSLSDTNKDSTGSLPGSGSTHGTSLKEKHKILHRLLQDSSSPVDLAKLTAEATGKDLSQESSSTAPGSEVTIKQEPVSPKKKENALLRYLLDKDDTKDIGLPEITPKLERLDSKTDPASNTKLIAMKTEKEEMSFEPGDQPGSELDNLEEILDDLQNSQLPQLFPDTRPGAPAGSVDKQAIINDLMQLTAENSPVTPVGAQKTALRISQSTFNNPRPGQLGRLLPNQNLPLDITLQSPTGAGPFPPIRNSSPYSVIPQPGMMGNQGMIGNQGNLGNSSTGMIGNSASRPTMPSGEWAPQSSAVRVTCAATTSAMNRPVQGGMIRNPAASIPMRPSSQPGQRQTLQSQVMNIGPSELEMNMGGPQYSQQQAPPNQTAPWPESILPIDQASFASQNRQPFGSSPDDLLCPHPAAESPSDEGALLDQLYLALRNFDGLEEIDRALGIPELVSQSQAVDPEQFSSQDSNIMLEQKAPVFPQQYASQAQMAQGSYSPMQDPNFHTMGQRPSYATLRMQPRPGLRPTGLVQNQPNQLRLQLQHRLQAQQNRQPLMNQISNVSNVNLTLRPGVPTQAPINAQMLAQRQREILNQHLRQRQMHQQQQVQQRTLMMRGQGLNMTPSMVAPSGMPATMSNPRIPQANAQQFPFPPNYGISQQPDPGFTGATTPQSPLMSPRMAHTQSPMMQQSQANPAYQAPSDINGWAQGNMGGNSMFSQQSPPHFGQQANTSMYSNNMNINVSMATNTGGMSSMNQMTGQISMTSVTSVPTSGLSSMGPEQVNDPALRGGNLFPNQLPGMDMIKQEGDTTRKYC", "assay": "SRC2 coactivator transcriptional activity inhibitors, confirmation, cell-based, luminescence, HEK293, triplicate (AID 652008;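 active = mean inhibition above 46.5%, the solvent-only control mean plus 3 SD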;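 note: 0% = DMSO-treated cells and 100% = Gossypol at 36 µM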)", "conditions": "HEK293 GAL4-SRC2 luciferase reporter, at 8.9 µM, stronger effect = higher value"}},
  "note": "A number with no mark means an inactive call. Calls of active or inactive are those of the source. Cut-off read from the data, not from the text of the source, unless noted: active = inhibition above about 36%; inactive = the rest.",
  "data": [
    {"smiles": "O=C(Nc1ccccc1)C1=C(c2ccccc2)S(=O)(=O)CCS1(=O)=O", "values": [
      {"measurement": "inhibition", "setting": "[1]", "result": "84.9% (active)"},
      {"measurement": "inhibition", "setting": "[2]", "result": "90.1% (active)"}
    ]},
    {"smiles": "O=C1NC(c2ccccc2)Cc2ccncc21", "note": "(centres undefined)", "values": [
      {"measurement": "inhibition", "setting": "[1]", "result": -6.21, "unit": "%"},
      {"measurement": "inhibition", "setting": "[2]", "result": -28.4, "unit": "%"}
    ]},
    {"smiles": "CCCCc1ccc(S(=O)(=O)N/N=C(/C)c2ccncc2)cc1", "values": [
      {"measurement": "inhibition", "setting": "[1]", "result": 30.5, "unit": "%"},
      {"measurement": "inhibition", "setting": "[2]", "result": "68.7% (active)"}
    ]},
    {"smiles": "O=C(Nc1cccc(-c2cccc(Cl)c2)c1)C1CCN(Cc2ccccn2)CC1", "values": [
      {"measurement": "inhibition", "setting": "[1]", "result": -2.92, "unit": "%"},
      {"measurement": "inhibition", "setting": "[2]", "result": 17.7, "unit": "%"}
    ]},
    {"smiles": "CCOc1ccc(-c2cc(CCCC(=O)Nc3cc(OC)ccc3OC)no2)cc1", "values": [
      {"measurement": "inhibition", "setting": "[1]", "result": "47.9% (active)"},
      {"measurement": "inhibition", "setting": "[2]", "result": "79.5% (active)"}
    ]},
    {"smiles": "Cc1nc(SCc2ccc(C(=O)O)cc2)nc2c1CCCC2", "values": [
      {"measurement": "inhibition", "setting": "[1]", "result": 10.8, "unit": "%"},
      {"measurement": "inhibition", "setting": "[2]", "result": 23.6, "unit": "%"}
    ]},
    {"smiles": "COC(=O)c1ccc(CN2CCc3ccc(NC(=O)c4ccncc4)cc3C2)cc1", "values": [
      {"measurement": "inhibition", "setting": "[1]", "result": -9.32, "unit": "%"},
      {"measurement": "inhibition", "setting": "[2]", "result": 26.8, "unit": "%"}
    ]},
    {"smiles": "O=C(O)CCCCCCCCCCC1CCC(O)C1O", "note": "(centres undefined)", "values": [
      {"measurement": "inhibition", "setting": "[1]", "result": 20.8, "unit": "%"},
      {"measurement": "inhibition", "setting": "[2]", "result": "65.3% (active)"}
    ]},
    {"smiles": "Cc1ccc(-c2noc(CCC(=O)NCCN3CCN(Cc4ccccc4)CC3)n2)cc1", "values": [
      {"measurement": "inhibition", "setting": "[1]", "result": 12.2, "unit": "%"},
      {"measurement": "inhibition", "setting": "[2]", "result": 41.6, "unit": "%"}
    ]},
    {"smiles": "CCC(C)[C@H](NC(=O)N1CCn2c1nc1ccccc12)C(=O)NCc1ccc(OC)cc1", "note": "(some centres undefined)", "values": [
      {"measurement": "inhibition", "setting": "[1]", "result": -13, "unit": "%"},
      {"measurement": "inhibition", "setting": "[2]", "result": 8.36, "unit": "%"}
    ]},
    {"smiles": "CCOc1ccc(-c2cc(CCCC(=O)NCCc3ccccc3)no2)cc1", "values": [
      {"measurement": "inhibition", "setting": "[1]", "result": 6.55, "unit": "%"},
      {"measurement": "inhibition", "setting": "[2]", "result": 44.9, "unit": "%"}
    ]},
    {"smiles": "c1ccc(-c2csc3ncnc(NCc4ccccn4)c23)cc1", "values": [
      {"measurement": "inhibition", "setting": "[1]", "result": -7.12, "unit": "%"},
      {"measurement": "inhibition", "setting": "[2]", "result": 4.33, "unit": "%"}
    ]},
    {"smiles": "Cc1c(CCC(=O)N[C@@H](CCCNC(N)=O)C(=O)O)c(=O)oc2cc3oc4c(c3cc12)CCCC4", "values": [
      {"measurement": "inhibition", "setting": "[1]", "result": "47.2% (active)"},
      {"measurement": "inhibition", "setting": "[2]", "result": "57.7% (active)"}
    ]},
    {"smiles": "O=C(O)c1ccc(Nc2nc3c(s2)CCCC3)cc1", "values": [
      {"measurement": "inhibition", "setting": "[1]", "result": -31, "unit": "%"},
      {"measurement": "inhibition", "setting": "[2]", "result": 10.9, "unit": "%"}
    ]},
    {"smiles": "COc1ccc(-n2c(-c3ccccc3)c[n+]3c2CCC3)cc1", "values": [
      {"measurement": "inhibition", "setting": "[1]", "result": 6.63, "unit": "%"},
      {"measurement": "inhibition", "setting": "[2]", "result": 36, "unit": "%"}
    ]},
    {"smiles": "CCCCN1C[C@@H](COCc2ccccc2)Oc2cc(F)ccc2S1(=O)=O", "values": [
      {"measurement": "inhibition", "setting": "[1]", "result": -1.24, "unit": "%"},
      {"measurement": "inhibition", "setting": "[2]", "result": 11.9, "unit": "%"}
    ]},
    {"smiles": "COc1ccc2nc(-c3ccc(N)cc3)[nH]c2c1", "values": [
      {"measurement": "inhibition", "setting": "[1]", "result": -62.2, "unit": "%"},
      {"measurement": "inhibition", "setting": "[2]", "result": "49.5% (active)"}
    ]},
    {"smiles": "O=C(O)Cc1nn(Cc2ccc(Cl)cc2)c(=O)c2ccccc12", "values": [
      {"measurement": "inhibition", "setting": "[1]", "result": -13.4, "unit": "%"},
      {"measurement": "inhibition", "setting": "[2]", "result": -30.9, "unit": "%"}
    ]},
    {"smiles": "Cc1c(C)n(Cc2ccccc2)c2ncnc(Cl)c12", "values": [
      {"measurement": "inhibition", "setting": "[1]", "result": 19.1, "unit": "%"},
      {"measurement": "inhibition", "setting": "[2]", "result": 39.9, "unit": "%"}
    ]},
    {"smiles": "CCN(CC)C(=O)C1CCCN(c2ncnc3c2cnn3-c2cccc(C)c2)C1", "note": "(centres undefined)", "values": [
      {"measurement": "inhibition", "setting": "[1]", "result": -13.2, "unit": "%"},
      {"measurement": "inhibition", "setting": "[2]", "result": 30.7, "unit": "%"}
    ]},
    {"smiles": "CCCCC(NC(=O)CCc1c(C)c2cc3c4c(oc3c(C)c2oc1=O)CCCC4)C(=O)O", "note": "(centres undefined)", "values": [
      {"measurement": "inhibition", "setting": "[1]", "result": 31.6, "unit": "%"},
      {"measurement": "inhibition", "setting": "[2]", "result": 29.4, "unit": "%"}
    ]},
    {"smiles": "CC(C)c1nc(N2CCOCC2)c(C#N)c2c1CCC2", "values": [
      {"measurement": "inhibition", "setting": "[1]", "result": -15.7, "unit": "%"},
      {"measurement": "inhibition", "setting": "[2]", "result": 4.3, "unit": "%"}
    ]},
    {"smiles": "CN(C)c1ccc(C(C[N+](=O)[O-])c2c(N)n(C)c(=O)n(C)c2=O)c(F)c1C#N", "note": "(centres undefined)", "values": [
      {"measurement": "inhibition", "setting": "[1]", "result": 6.34, "unit": "%"},
      {"measurement": "inhibition", "setting": "[2]", "result": 6.89, "unit": "%"}
    ]},
    {"smiles": "C[n+]1cc2c3c(ccc2c2ccc4cc5c(cc4c21)OCO5)OCO3", "values": [
      {"measurement": "inhibition", "setting": "[1]", "result": "96% (active)"},
      {"measurement": "inhibition", "setting": "[2]", "result": "98.7% (active)"}
    ]},
    {"smiles": "O=C(CCCN1C(=O)/C(=C/c2ccccc2Cl)SC1=S)NCCCN1CCOCC1", "values": [
      {"measurement": "inhibition", "setting": "[1]", "result": 33.6, "unit": "%"},
      {"measurement": "inhibition", "setting": "[2]", "result": 45.9, "unit": "%"}
    ]},
    {"smiles": "Nn1c(SCC(=O)Nc2cc(C(F)(F)F)ccc2Cl)nncc1=O", "values": [
      {"measurement": "inhibition", "setting": "[1]", "result": 3.78, "unit": "%"},
      {"measurement": "inhibition", "setting": "[2]", "result": -1.26, "unit": "%"}
    ]},
    {"smiles": "O=C(Nc1ccc2nc3n(c(=O)c2c1)CCCCC3)c1c(F)ccc([N+](=O)[O-])c1F", "values": [
      {"measurement": "inhibition", "setting": "[1]", "result": "83% (active)"},
      {"measurement": "inhibition", "setting": "[2]", "result": "75.5% (active)"}
    ]}
  ]
}
